This is an account of results in the supplement of paper PMC11634586.

A number with no mark means an inactive call.

For this assay, the system named is NCI-H1688. As to the kind of experiment: inhibition of cell viability relative to untreated control (fraction); higher = stronger growth inhibition, active = 0.5 or more. Conditions: 30 µM; 24 h. Put shortly: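 Values are inhibition of cell viability expressed as a fraction, derived from viability normalised to untreated cells. NCI-H1688 small cell lung cancer cells in 96-well plates were exposed to a natural compound library (TargetMol) at 30 µM for 24 h at 37°C with 5% CO2, and Cell Counting Kit-8 absorbance at 450 nm was then read.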
Turning to `O=c1c(-c2ccc(O)cc2)coc2cc(O[C@@H]3O[C@H](CO)[C@@H](O)[C@H](O)[C@H]3O)ccc12` [Daidzin], the “inhibition of cell viability” value is -0.0211.
On to `COc1ccc2c(C)cc(=O)oc2c1` [7-Methoxy-4-methylcoumarin], for which the “inhibition of cell viability” value was -0.298.
The result for `O=c1cc(-c2ccc(O)c(O)c2)oc2cc(O[C@@H]3O[C@H](CO)[C@@H](O)[C@H](O)[C@H]3O)cc(O)c12` [Cynaroside] reads 0.705 (active); that for `COc1ccc(/C=C/C(=O)O)cc1O` [Isoferulic acid], -0.0461; that for `CNC[C@H](O)c1ccc(O)c(O)c1` [Epinephrine bitartrate], 0.0849.
The result for `CC(C)C1=CC2=CC[C@@H]3[C@](C)(CCC[C@@]3(C)C(=O)O)[C@H]2CC1` [Abietic Acid] reads 0.0466; that for `C=C(C)[C@@H]1CC[C@]2(CO)CC[C@]3(C)[C@H](CC[C@@H]4[C@@]5(C)CC[C@H](O)C(C)(C)[C@@H]5CC[C@]43C)[C@@H]12` [Betulin], 0.831 (active).
In the case of `COc1ccc2[nH]cc(CCNC(C)=O)c2c1` [Melatonine] it was 0.177; in that of `CC(C)=CCC[C@](C)(O[C@@H]1O[C@H](CO)[C@@H](O)[C@H](O)[C@H]1O)[C@H]1CC[C@]2(C)[C@@H]1[C@H](O)C[C@@H]1[C@@]3(C)CC[C@H](O)C(C)(C)[C@@H]3[C@@H](O[C@@H]3O[C@H](CO)[C@@H](O)[C@H](O)[C@H]3O[C@@H]3OC[C@@H](O)[C@H](O)[C@H]3O)C[C@]12C` [Notoginsenoside R1], -0.0107; in that of `C[n+]1cccc(C(=O)[O-])c1` [Trigonelline], -0.0163.
For the molecule `O=c1c(O)c(-c2cc(O)c(O)c(O)c2)oc2cc(O)cc(O)c12` [Myricetin], the “inhibition of cell viability” value was 0.0201.
For `COc1cc([C@@H]2c3cc4c(cc3[C@@H](O[C@@H]3O[C@@H]5CO[C@@H](C)O[C@H]5[C@H](O)[C@H]3O)[C@H]3COC(=O)[C@H]23)OCO4)cc(OC)c1O` [Etoposide], the “inhibition of cell viability” value was 0.664 (active).
In the case of `O=C1c2c(O)cccc2C([C@@H]2O[C@H](CO)[C@@H](O)[C@H](O)[C@H]2O)c2cc(CO)cc(O)c21` (stereo partly specified) [Aloin], the “inhibition of cell viability” value is -0.014.
The result for `O=c1c2ccccc2oc2ccccc12` [Xanthone] reads -0.129; that for `C=C(C)[C@@H]1CC[C@]2(C(=O)O)CC[C@]3(C)[C@H](CC[C@@H]4[C@@]5(C)CC[C@H](O)C(C)(C)[C@@H]5CC[C@]43C)[C@@H]12` [Betulinic acid], 0.622 (active); that for `C[C@]12CCC(=O)C=C1CC[C@@H]1[C@@H]2C(=O)C[C@@]2(C)[C@H]1CC[C@]2(O)C(=O)CO` [Cortisone], -0.215.
